Measurements published in PubChem BioAssay (NCI).
Compounds without any hit were thinned out: in the full panel of roughly 83,000, 20% have a hit.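 Each cell line was grown in a 96-well plate and treated with one concentration of compound for 48 hours. Values below 10 were considered active.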 A number with no mark means an inactive call. The source made the active and inactive calls.

Assays:
Assay in all cases: NCI-60 one-dose screen, 48 h (100 = growth as untreated, 0 = no growth, -100 = all killed)
Conditions in all cases: 10 µM unless noted
SR leukemia = system: SR leukemia
RPMI-8226 leukemia = system: RPMI-8226 leukemia
OVCAR-8 ovarian = system: OVCAR-8 ovarian
OVCAR-5 ovarian = system: OVCAR-5 ovarian
OVCAR-4 ovarian = system: OVCAR-4 ovarian
IGROV1 ovarian = system: IGROV1 ovarian
OVCAR-3 ovarian = system: OVCAR-3 ovarian
HS 578T breast = system: HS 578T breast
NCI/ADR-RES ovarian = system: NCI/ADR-RES ovarian
T-47D breast = system: T-47D breast
BT-549 breast = system: BT-549 breast
MDA-MB-435 melanoma = system: MDA-MB-435 melanoma
MCF7 breast = system: MCF7 breast
HCT-116 colon = system: HCT-116 colon
HCC-2998 colon = system: HCC-2998 colon
KM12 colon = system: KM12 colon
SW-620 colon = system: SW-620 colon
SK-OV-3 ovarian = system: SK-OV-3 ovarian

Structure (SMILES)	growth (SR leukemia)	growth (RPMI-8226 leukemia)	growth (OVCAR-8 ovarian)	growth (OVCAR-5 ovarian)	growth (OVCAR-4 ovarian)	growth (IGROV1 ovarian)	growth (OVCAR-3 ovarian)	growth (HS 578T breast)	growth (NCI/ADR-RES ovarian)	growth (T-47D breast)	growth (BT-549 breast)	growth (MDA-MB-435 melanoma)	growth (MCF7 breast)	growth (HCT-116 colon)	growth (HCC-2998 colon)	growth (KM12 colon)	growth (SW-620 colon)	growth (SK-OV-3 ovarian)
CCOC(=O)NC(C)C	112%	113%	103%	90.5%	107%	91.2%	112%	111%	93.5%	100%	116%	111%	106%	98.4%	103%	112%		
Cc1cc(=O)oc2cc(OCc3nn4c(Nc5nc6ccccc6s5)c(-c5ccccc5)nc4s3)ccc12	94.7%	82.6%	80.4%	97.5%	61.4%	89.2%	95.3%	78.1%	84.6%	88.1%	92.6%	88.8%	84.1%	85.4%	98.5%	89.6%	85.3%	
NS(=O)(=O)c1ccccc1NC(=O)Nc1nc2ccccc2s1	94.4%	102%	100%	101%	93.3%	89.1%	108%	100%	99.7%	87.3%		103%	82.4%	98.8%	95.8%	104%	101%	
COC(=O)/C=C1/SC(=Nc2cccc(OC)c2)N(CCc2c[nH]c3ccc(O)cc23)C1=O	0.788% (active)	16.2%	41.6%	83.3%	49.4%	51.8%	40.3%	66.5%	58.8%	42.2%	33.1%	23.5%	20.4%	34.3%	65.1%	53.5%	56.1%	
COC1/C=C/OC2(C)Oc3c(C)c(O)c4c(O)c(c(/C=N/Nc5ccc([N+](=O)[O-])cc5[N+](=O)[O-])c(O)c4c3C2=O)NC(=O)C(C)=C/C=C/C(C)C(O)C(C)C(O)C(C)C(OC(C)=O)C1C (centres undefined)	7.02% (active)	7.67% (active)	27.3%	48.3%	35%	28.5%	-42.1% (active)	20%	76.7%	-31.2% (active)	13.7%	3.5% (active)	36.6%	-46.7% (active)	-14.1% (active)	9.93% (active)	-41.2% (active)	
N#CC1=C(N)Oc2c(ccc3ccccc23)C1c1ccccc1 (centres undefined)	15.2%	8.06% (active)	7.27% (active)	33.8%	50.3%	27.2%	-2.34% (active)	28.8%	2.65% (active)	63.5%	-16.5% (active)	-38.9% (active)	11.1%	3.37% (active)	-4.65% (active)	14.7%	28.2%	
CCOC(=O)c1cc(C(=O)c2cc(OC)c(OC)c(OC)c2)n2ncccc12	18.3%	19.3%	30.4%	63.1%	62.4%	47.2%	-15.2% (active)	31.1%	3.34% (active)	58.5%	37%	-57.2% (active)	19.7%	11.8%	28.3%	20.8%	33.6%	
Cc1cc(=O)n(C(=O)Nc2ccccc2Cl)c2cc(O)ccc12	112%	97.8%	95.5%	102%	107%	104%	106%	98.7%	99.9%	97.1%		104%	101%	101%	98.5%	98.1%	93.7%	
COc1ccc2c(c1)N(CCO)C1=C(C(=O)OC1)C2c1cccc(F)c1 (centres undefined)	16%	21.3%	11%	44.6%	51.5%	34.5%	-16.7% (active)	34.2%	15.6%	56.7%		-40.6% (active)	18.1%	4.87% (active)	4.78% (active)	15.5%	26.9%	23.2%
COc1ccc(-c2nc3c(ncc4ccc(=O)[nH]c43)s2)cc1	45.5%	69.2%	83.9%	90%	98.8%	67.5%	85.5%	88%	74.6%	78.7%		80.6%	62.5%	79.2%	91%	64.8%		102%
COc1ccc2c(c1)c(-c1nc(-c3c[nH]c4ccncc34)cs1)cn2C	-26% (active)	-36.7% (active)	-52.2% (active)	-72.9% (active)	-71.4% (active)	-83.8% (active)	-90.5% (active)	-48.3% (active)	-52.8% (active)	-49.6% (active)	77.3%	-92.3% (active)	-68.9% (active)	-88.3% (active)	-73.5% (active)	-88.9% (active)	-63.9% (active)	
CN1CCN(c2cc(Nc3cc(C4CC4)[nH]n3)nc(Nc3ccc(CC(=O)NCc4cccc(F)c4)cc3)n2)CC1	30.3%	54.3%	40.7%	11%	43.9%	-13.8% (active)	41.7%	-6.93% (active)	94.4%	64.5%	43.2%	24.9%	20%	8.53% (active)	35.1%	9.2% (active)	11.5%	
CC(=O)O[C@H]1CC2CCC3C(CC[C@@]4(C)C3C[C@H]([N+]3(C)CCCCC3)[C@@H]4OC(C)=O)[C@@]2(C)C[C@@H]1N1CCCCC1 (some centres undefined)	99.5%	110%	98.1%	110%	103%	111%	112%	65%	103%	109%		99.5%	111%	101%	111%	108%	106%	106%
CCn1c(SCC(=O)N/N=C(\C)c2ccc(Cl)cc2)nc2c1c(=O)n(C)c(=O)n2C	93.4%	103%	99.9%	99%	99.8%	96.5%	115%	94.4%	102%	98.3%	99%	100%	95.8%	102%	102%	101%	95.1%	
O=C(NCCCl)Nc1ncccc1OCc1ccccc1	78%	99.4%	104%	90.9%	96.8%	95.8%	107%	110%	106%	97.9%	105%	97.1%	96.3%	101%	102%	108%	99%	
O=S(=O)(NCCCNc1nccc(-c2c(-c3ccc(F)c(O)c3)nc3occn23)n1)c1ccc(Cl)cc1	55.5%	40.4%	66.3%	118%	81.3%	62.3%	95.3%	64%	96.4%	69.1%	79.4%	27.6%	55.9%	32.8%	85.7%	70.2%		
COc1ccc(/C=C/C(=O)c2cccc(OCCCCOc3cccc(C(=O)/C=C/c4ccc(OC)c(OC)c4)c3)c2)cc1OC	69.4%	35.6%	68.3%	102%	32.9%	75.2%	80.9%	78.4%	78.1%	43.3%	60.7%	75.5%	44.3%	58.6%	116%	79.1%	89.5%	
